Source: PubChem
D1 agonist – activates the human D1 dopamine receptor; HEK293 T-REx D1 cells, calcium flux, agonist mode; AID 504660; 1% of 360,000 active; activation, % at 2 µM; P21728; in the data active means activation above about 30%; further: 0% is about no effect
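Tetracycline-induced HEK293 TREx D1 cells, force-coupled to calcium signalling, were dye-loaded with a no-wash calcium kit. Compound was pin-added after a 10 s baseline. Fluorescence was read kinetically at 1 cycle/s for 180 s, with calcium rises flagged as agonism.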
D1 potentiator – potentiators of human D1 dopamine receptor; HEK293 TREx D1 cells, calcium flux, dopamine EC20 potentiation; potentiation, % at 10 µM; 0.036% of 360,000 active; in the data active means potentiation above about 30%; further: 0% is about no effect
D3 antag – blocks the human D3 dopamine receptor. AID 652054. 2.5% of 360,000 active. P35462. max response, negative = inhibition, %. D3R cells, DiscoveRx beta-arrestin luminescence, antagonist mode; hits give low values; in the data active means max response below about -50%; further: on the % scale 0 is the no-effect control and ±100 the full control effect
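Cells expressing the human receptor were seeded at 1500 cells/well, incubated overnight at 37 degrees C in 5% CO2, then exposed to library compounds with dopamine controls for 90 minutes at 37 degrees C before luminescent detection.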
D1 antag – human D1 dopamine receptor antagonism. HEK293 TREx D1 cells, calcium flux, dopamine EC80; hits give low values. activity change, negative = inhibition, % at 10 µM. 3.2% of 360,000 active; in the data active means activity change below about -30%; further: on the % scale 0 is the no-effect control and ±100 the full control effect
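Using tetracycline-induced force-coupled D1 Hek293 cells and a calcium dye, signals were followed for 180 s after compound, then for 180 s after EC80 dopamine, to detect inhibitors.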
D3 ag – agonists of human D3 dopamine receptor; 0.58% of 410,000 active; AID 652048; max activation, %; D3R DiscoveRx beta-arrestin cells, luminescence, 90 min; P35462; in the data active means max activation above about 30%; further: 0% is about no effect
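Agonist mode: compounds and dopamine controls were applied to plated cells for 90 min at 37 degrees C after an overnight attachment at 1500 cells/well. Luminescent read-out followed 30 - 60 minutes at room temperature with DiscoveRx detection reagent.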
ERG-DNA inh – ERG Ets/DNA interaction inhibition; P11308; fluorescence polarization, His-ERG Ets domain / labelled DNA; Potency, µM (series often up to 76.9 µM), inactives show top-dose FP activity, negative = inhibition, most hits filed as inhibitors; 0.028% of 370,000 active; AID 624246; active means well fitted inhibition curve with a large enough effect in the polarisation, with a control signal flat; the % refers to the polarisation;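 further: polarization taken with two DNA probes labelled with fluorescein and Texas red; potency means the concentration at half of the fitted maximal effect; % of control where 0% means no effect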
Target sequence (P11308 whole entry, looked up, the tested form may be a part): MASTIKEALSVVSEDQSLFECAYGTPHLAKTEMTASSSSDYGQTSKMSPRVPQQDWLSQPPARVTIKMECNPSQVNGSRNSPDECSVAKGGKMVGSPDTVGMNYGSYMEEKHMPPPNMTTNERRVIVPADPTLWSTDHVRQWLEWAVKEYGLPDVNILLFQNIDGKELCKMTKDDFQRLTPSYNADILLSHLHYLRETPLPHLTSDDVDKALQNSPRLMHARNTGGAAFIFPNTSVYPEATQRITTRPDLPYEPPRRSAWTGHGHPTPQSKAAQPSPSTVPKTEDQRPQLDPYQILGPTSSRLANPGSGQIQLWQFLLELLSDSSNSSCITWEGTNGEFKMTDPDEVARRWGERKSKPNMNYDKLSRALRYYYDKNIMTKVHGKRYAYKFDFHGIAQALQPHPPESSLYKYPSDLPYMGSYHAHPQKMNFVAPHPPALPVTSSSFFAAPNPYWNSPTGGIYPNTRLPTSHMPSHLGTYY
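His-tagged ERG Ets domain (1 uM in the protein solution; 300mM KCl, 50mM Tris-HCl, 1mM EDTA, 1mM DTT, pH 7.5) received compound, then a probe mix of 5 nM fluorescein-DNA and 100nM Texas-615-DNA. Fluorescence polarization was read for both dyes.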
An asterisk follows results filed as active; ? = inconclusive; · = no result given; + = active, no number; ! = not active in a repeat. A selection: hits, their analogues and other compounds. The true share with any hit is near 6.1%.

SMILES | D1 agonist | D1 potentiator | D3 antag | D1 antag | D3 ag | ERG-DNA inh
COc1ccc2nc(N(Cc3cccnc3)C(=O)C3CCCCC3)sc2c1 | 2 | -2 | · | · | 1 | -2%
OC(COc1ccc(OCC(O)CN2CCN(Cc3ccccc3)CC2)cc1)CN1CCN(Cc2ccccc2)CC1 (stereo unspecified) | · | · | ? | · | -2 | 4%
O=C(CCC1CCCCC1)NCc1ccccn1 | 4 | 6 | 3 | -1 | 7 | ?
Cc1ccc(C)c(NC(=O)C2(C)CCN2C(=O)C(C)C)c1 (stereo unspecified) | · | · | -4 | · | 6 | ·
COc1ccc(-c2nc(CN3CCN(c4ccccc4OC)CC3)c(C)o2)cc1 | 1 | -5 | -71* | -10 | -35 | 14%
CS(=O)(=O)N1CCc2cc(C(=O)N3CCN(c4ccccc4)CC3)ccc21 | -1 | -3 | -7 | -65*! | 5 | -2%
CCCCC(=O)O[C@H]1CC[C@H]2[C@@H]3CCc4cc(O)ccc4[C@H]3CC[C@]12C | 0 | 7 | 45 | 28 | 12 | -1%
COc1cccc(/C=N/Nc2ncnc3scc(-c4ccccc4)c23)c1OC | 2 | -5 | 42 | -4 | 36* | 0%
O=C(NCc1cccs1)c1cc(-c2ccc(O)cc2)on1 | 50* | -2 | -7 | 9 | -6 | -2%
Cc1ccc(CN2CCCn3nc(C(=O)NCC(C)c4ccccc4)cc3C2=O)cc1 (stereo unspecified) | 7 | 1 | · | 17 | -15 | -1%
CC(/C=N/NC(=O)Cc1cc(=O)[nH][nH]1)=C\c1ccccc1 | 57* | -9 | 3 | 1 | -8 | -2%
O=C(O)CCc1ccc(-c2cccs2)n1CC1CCCO1 (stereo unspecified) | 0 | 11 | 9 | 0 | -3 | 1%
O=C1c2ccccc2C(c2nnnn2-c2ccc3c(c2)OCCO3)N1Cc1ccccc1 (stereo unspecified) | · | · | 13 | · | 1 | ·
O=C(Nc1ccc(COc2ccccc2)cc1)c1cccc([N+](=O)[O-])c1 | 1 | -2 | 8 | 2 | 6 | -4%
CC1=C(C)CS(=O)N(S(=O)(=O)c2ccc(Cl)cc2)C1 (stereo unspecified) | 4 | -1 | -88* | 11 | -3 | -1%
O=C(Nc1cccc(F)c1)NC1CCN(Cc2ccccc2)CC1 | 10 | -5 | -82* | · | -10 | 3%
CN1C(C(=O)NCc2ccccc2)CC2Cn3c(nc4cc(Cl)c(Cl)cc43)C21 (stereo unspecified) | 0 | -5 | 17 | -14 | 7 | -6%
COc1ccc(-c2c(C(=O)c3ccccc3)[nH]c(N)c2C(=O)c2ccc(Br)cc2)cc1OC | · | · | -73* | · | -4 | ·
CCOc1ccc(NC(=O)c2ccccc2OC)cc1 | 0 | 41* | 0 | -13 | 1 | 2%
Cn1cc(C=C2C(=O)CC(C)(C)CC2=O)c2ccccc21 | -1 | -1 | 13 | 4 | -2 | 0%
COc1ccccc1NC(=O)C1CCN(S(=O)(=O)c2ccc3c(c2)NC(=O)C(C)S3)CC1 (stereo unspecified) | 13 | -1 | 3 | -30* | -8 | 14%
O=C(CCC(=O)c1cccs1)Nc1ccc(N2CCCCC2)cc1 | -1 | -11 | -9 | 3 | -3 | 2%
CC(=O)c1ccc(N2CCN(C(=O)CCS(=O)(=O)c3ccc(C)cc3)CC2)cc1 | 10 | -3 | 0 | 5 | -1 | 8%
CC1CC(C)CN(CCCNC(=O)c2nn(C)c3c2CS(=O)(=O)c2ccccc2-3)C1 (stereo unspecified) | -1 | 0 | -19 | -42* | 4 | 3%
Cc1c(I)c(=O)n(-c2ccccc2)n1C | · | · | · | · | -1 | ·
SMILES | D1 agonist | D1 potentiator | D3 antag | D1 antag | D3 ag | ERG-DNA inh
COc1ccc(NC(=O)N(C)C[C@@H]2Oc3ncc(Br)cc3C(=O)N([C@@H](C)CO)C[C@@H]2C)cc1 | · | · | 18 | · | 3 | ·
Cc1ccccc1-c1nnn(Cc2cccc(S(=O)(=O)N3CCOCC3)c2)n1 | 13 | -8 | -2 | -33* | 0 | 7%
CNC(=S)N(CCc1c(C)[nH]c2ccc(Cl)cc12)Cc1cccnc1 | 31* | -10 | 0 | -25 | 10 | 4%
O=C1/C(=C\c2ccccc2)CN(C(=O)CCN2CCCCC2)C/C1=C/c1ccccc1 | · | · | -62* | · | -8 | ·
Cc1ccc(-n2[nH]c(C)c(/C=N/Nc3ccc([N+](=O)[O-])cc3[N+](=O)[O-])c2=O)cc1 | 6 | -10 | -56* | -7 | -21 | -3%
COc1ccc(OCCN2CCC(C(=O)NC(c3ccc(OC)cc3)c3ccccn3)CC2)cc1 (stereo unspecified) | · | · | -67* | · | -22 | ·
COc1ccc(NC(=O)CCCN2C(=O)COc3ccc(C)cc32)cc1OC | 7 | -5 | · | -46* | 0 | -2%
O=[N+]([O-])c1ccc(N/N=C/c2cn(Cc3ccc(F)cc3)c3ccccc23)nc1 | 13 | -5 | -54* | -2 | -2 | -1%
COCCCNCCCOc1ccc(Cl)cc1C(C)(C)C | 13 | 3 | ? | 10 | -40 | -2%
O=C(O)CC/C(=N/NC(=O)CNC(=O)C(c1ccccc1)c1ccccc1)c1ccccc1 | 4 | -10 | -19 | -34* | -11 | -20%
C=CCn1c(SCC(=O)Nc2cc(C)cc(C)c2)nnc1-c1cnccn1 | 1 | 4 | 6 | 0 | 4 | -16%
O=C(NCC(c1ccco1)N1CCc2ccccc2C1)c1ccccc1 (stereo unspecified) | 3 | 2 | -53* | -4 | -34 | 2%
Clc1ccc(OCCNCCc2ccccc2)cc1 | 25 | -10 | -59* | -18 | 11 | -11%
Cc1ccc2oc(=O)c3cc(C(=O)NCCc4ccc(Cl)cc4)sc3c2c1 | 2 | 2 | · | 3 | 8 | -1%
Nc1ccn([C@@H]2O[C@H](C(=O)N(CCC3=CCCCC3)CC3CC3)[C@@H](O)[C@H]2O)c(=O)n1 | · | · | -29 | · | 40* | ·
CN1CCC(N(C)C(=O)c2cc(-c3ccccc3Cl)nc3ccccc23)CC1 | 4 | -2 | -60* | 8 | -11 | 17%
CCCCC1OC2(C)OC(=N)C1(C#N)C(C#N)(C#N)C2c1ccccc1 (stereo unspecified) | 2 | 2 | 5 | 9 | 2 | ·
CC(C)(C)C(=O)N1CCN(c2ccnc3cc(Cl)ccc23)CC1 | 4 | -5 | 20 | -5 | -7 | 4%
Oc1ccc(N=Nc2nc(-c3ccccc3)c(-c3ccccc3)[nH]2)cc1 | 1 | -2 | -53* | -2 | -9 | 21%
Cc1ccc(Cl)cc1NC(=O)COC(=O)CC(C)(C)CC1=NS(=O)(=O)c2ccccc2N1 | 6 | -3 | · | 13 | -2 | 2%
O=C(NCCN1CCC(n2c(=O)[nH]c3ccccc32)CC1)c1cccs1 | · | · | -103* | · | -17 | ·
